Cycloheximide cs: affects cycloheximide protein synthesis inhibition readout, counter-screen; cell reporter, cycloheximide protein synthesis inhibition counterscreen; max response, %; 12% of 300,000 active; AID 2314; in the data active = max response mostly above about 13%, no sharp cut-off; inactive = mostly below about 14%; note: read at 38.3 µM for the half of the compounds with a filed dose; 0% is about no effect
NS1 inh: inhibitors of influenza NS1 protein function. Potency, µM (titrated, usually from 46.1 µM), for the others: top-dose activity, positive = more growth. 0.4% of 270,000 active; calls by dose curve; note: potency is the fitted concentration of half-maximal effect; actives are rising curves; nearly all actives have a fitted effect of over 50% in size
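OD600 was taken as the measure of yeast growth restored by compound in an NS1-expressing S. cerevisiae strain. Cells had been washed out of glucose medium and diluted 1:100 into galactose -URA medium, pH 6.0.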
Shiga toxin inh: Shiga toxin inhibition. Vero cells, Shiga toxin protein synthesis inhibition reporter. inhibition, % at 38.7 µM. 9.2% of 290,000 active. AID 2315; in the data active = inhibition mostly above about 28%, no sharp cut-off; inactive = mostly below about 43%; note: 0% is about no effect
LmPK inhibitor: LmPK (Leishmania mexicana) enzyme inhibition. 0.37% of 290,000 active. Potency, µM (highest dose often 57.5 µM), without a hit: at the top dose activity change, negative = inhibition, most hits filed as inhibitors. purified LmPK, Kinase-Glo ATP luminescence, 1 h. Q27686; note: potency is the fitted concentration of half-maximal effect; % is set by controls: 0 for no effect and ±100 for the full control effect
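Kinase-Glo luminescence read after 1 h RT reaction of 0.1 nM LmPK with 0.5 mM PEP and 0.1 mM ADP. Activity scaled between uninhibited and enzyme-free controls.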
FBPA Giardia inh: inhibitors of Giardia lamblia fructose-1,6-bisphosphate aldolase | 0.71% of 290,000 active | A8B2U2 | Potency, µM (top dose mostly 59.6 µM), without a hit: top-dose activity, negative = inhibition, most hits filed as inhibitors | purified Giardia FBPA | AID 2451; note: potency is the fitted concentration of half-maximal effect; % is set by controls: 0 for no effect and ±100 for the full control effect; nearly all actives have a fitted effect of over 55% in size
Target sequence (A8B2U2 whole entry, looked up): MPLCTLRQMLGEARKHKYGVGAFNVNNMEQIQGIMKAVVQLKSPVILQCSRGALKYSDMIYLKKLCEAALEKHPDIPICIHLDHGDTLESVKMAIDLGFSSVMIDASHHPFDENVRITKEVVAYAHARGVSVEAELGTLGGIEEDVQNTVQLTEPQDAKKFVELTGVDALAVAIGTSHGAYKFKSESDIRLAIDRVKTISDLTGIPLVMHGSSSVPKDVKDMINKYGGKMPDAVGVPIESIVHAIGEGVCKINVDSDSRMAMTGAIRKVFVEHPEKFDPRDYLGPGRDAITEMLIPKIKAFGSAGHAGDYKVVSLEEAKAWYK
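40 nM FBPA preincubated 10 min at RT with compound (up to 57.5 uM final), then substrate plus GAPDH/TPI/NAD/arsenate coupling and diaphorase/resazurin added. Fluorescence read after 20 min at RT, 525/598 nm.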
Numbers without * were called inactive; ? = inconclusive; . = no result shown; + = active, no number. This is a sample that favours compounds with a hit; in the whole collection about 14% have one here. Unless noted, calls come from the whole dose curve; as a rule, active = well fitted curve in the direction sought with a large enough effect; inconclusive = small, poorly fitted or top-dose-only effect, or another doubt; inactive = no such curve, though single readings can be large; an effect the other way counts as inactive or inconclusive.

SMILES | Cycloheximide cs | NS1 inh | Shiga toxin inh | LmPK inhibitor | FBPA Giardia inh
Cc1ccc(C(=O)/C=C2\NCC(C)NC2=O)cc1 (centres undefined) | -2 | -19% | 27 | -19% | .
CC(Cc1cccs1)NC(=O)c1cccs1 (centres undefined) | 33* | . | 74* | -8% | -2%
Cc1cccc(N(CC(O)CN2CCCC2)S(=O)(=O)c2ccccc2)c1 (centres undefined) | -6 | -1% | -14 | 0% | -3%
O=C(CNC(=O)c1cccc(Br)c1)N/N=C/c1ccc2c(c1)OCO2 | 24* | -24% | 79* | -19% | 6%
S=C(Nc1ccccc1Cl)Nc1ccc(Cl)cc1Cl | 1 | -1% | 10 | -3% | -7%
CS(=O)(=O)Nc1cccc(-c2cc(F)c(S(=O)(=O)N3CCN(S(=O)(=O)c4ccc5c(c4)OCCO5)CC3)cc2F)c1 | -2 | . | -1 | . | .
CCOc1ccc(C(=O)Nn2cnnc2)cc1 | 8 | 9% | 22 | -1% | -15%
CCC(C)(C)n1nnnc1C(c1ccccc1OC)N1CCN(C(=O)c2ccco2)CC1 (centres undefined) | 11* | -7% | 41 | -1% | -3%
COc1cccc(C(=O)C2=NN(C(C)=O)CC2c2ccco2)c1 (centres undefined) | 8 | . | 45 | -2% | 0%
O=C(Nc1cccnc1)c1cc(-c2ccccc2)on1 | 13 | -13% | 23 | -15% | 2%
CCOC(=O)Cc1cc(=O)n2[nH]c(-c3ccccc3)cc2n1 | -2 | 21% | -3 | 2% | 3%
Cc1ccccc1CSCC(=O)Nc1ccccc1F | 44* | -20% | . | 5% | 0%
Cc1cc(=O)oc2ccc(OCC(=O)N(Cc3ccc(F)cc3)Cc3ccco3)cc12 | 47* | -44% | 76* | -1% | 5%
Cn1nnnc1SCC(=O)N(C1CCCCC1)C1CCS(=O)(=O)C1 (centres undefined) | 5 | . | -7 | 2% | 9%
O=C(Cc1ccccc1)N/N=C/c1cc2c(cc1Cl)OCO2 | 35* | -1% | 85* | 1% | -8%
CCCCOc1ccc(NC(=O)CN2CCN(Cc3ccccc3)CC2)cc1 | -2 | 5% | -2 | -1% | -1%
CC(C)c1nnc(NC(=O)C2CCCCC2)s1 | 13* | ? | 20* | 6% | 1%
COc1c(Cl)cccc1-c1cn2ccccc2n1 | 35* | -61% | 57 | 7.1µM* | -20%
COc1ccc(S(=O)(=O)NNC(=S)NCCc2ccccc2)c(OC)c1 | -2 | -2% | -7 | -2% | .
CC(=O)c1cccc(NC(=O)Nc2ccc3c(c2)CCC3)c1 | 35* | -2% | 41* | -3% | .
Cc1ccc(SCC(=O)c2cc(C)c(O)c(C)c2)cc1 | 17* | -55% | 50* | 3% | 3%
CC(=O)Nc1ccc(C(=O)N/N=C(\C)CC(=O)Nc2ccc(OCc3ccccc3)cc2)cc1 | 18* | 7% | -2 | 1% | -11%
CC(=O)NCCOC(=O)c1nn(Cc2ccccc2)c(=O)c2ccccc12 | -5 | 2% | -4 | 2% | -4%
Cc1c(C(=O)N(C)c2ccccc2Cl)cnn1-c1ccccc1 | 12* | 28% | 30* | -8% | 7%
COc1ccc(CCNC(=O)CCCCCN2C(=O)[C@@H]3Cc4ccccc4CN3C2=O)cc1OC | 13 | -5% | -6 | 10% | .
SMILES | Cycloheximide cs | NS1 inh | Shiga toxin inh | LmPK inhibitor | FBPA Giardia inh
Nc1cc(N)nc(SCCN2CCCCC2)n1 | -2 | -7% | -11 | -2% | -6%
COc1cccc(C(C[N+](=O)[O-])c2c(C)[nH]n(-c3ccccc3)c2=O)c1 (centres undefined) | -2 | -110% | 20 | 10% | 13µM*
COCCNC(=O)C1(C)C=CCN1C(C)=O (centres undefined) | . | . | . | . | 1%
COc1cccc(NC(=O)c2cncs2)c1 | 1 | -2% | -6 | -1% | 3%
CC(C)[C@H](NC(=O)N1CCn2c1nc1ccccc12)C(=O)N1CCCCC1 | -2 | -12% | -4 | 5% | .
O=C(O)C1CCN(C(=O)CCN2C(=O)S/C(=C\c3ccccc3)C2=O)CC1 | 14 | -12% | -5 | 0% | -7%
Cc1nn(C(C)C)c(C)c1CN1CCC(C(=O)Nc2cccc(-c3cccc(F)c3)c2)CC1 | -4 | 1% | -28 | -4% | -5%
C=CCn1c(NCc2ccccc2)nc2ccccc21 | 16* | -18% | 51 | 0% | 6%
O=C(CCCc1ccccc1)NCCN1CCOCC1 | -3 | 6% | -1 | -1% | 8%
O=C1CCCN1CCCNS(=O)(=O)c1ccc(F)c(F)c1 | -2 | 6% | -12 | -6% | .
COc1ccccc1C(=O)N1CCN(CCNC(=O)C(=O)Nc2ccc(Br)c(C)c2)CC1 | -2 | -23% | 14 | 4% | .
Cc1ccc(S(=O)(=O)N(C)CCCC(=O)N2CCCCC2)cc1 | -3 | 14% | . | 6% | 0%
N/C(Cc1nc(-c2ccc(Cl)cc2)cs1)=N/O | 41* | 0% | 40* | -3% | 5%
CCCCC/C=C\C\C=C/C=C/C=C/[C@@H](SCC(NC(=O)CCC(N)C(=O)O)C(=O)NCC(=O)O)[C@@H](O)CCCC(=O)O (some centres undefined) | . | . | . | . | -2%
CCOC(=O)C1(CC2CCCCO2)CCN(S(=O)(=O)c2ccsc2)CC1 (centres undefined) | 13* | -4% | 23 | -2% | 1%
COc1ccc(Br)cc1/C=N/n1c(COc2ccccc2)n[nH]c1=S | -2 | -4% | -4 | -1% | 5%
Cn1c(=O)c(C(=O)CN2CCCc3ccccc32)c(N)n(Cc2ccccc2)c1=O | 49* | ? | 15 | 3% | -15%
CCc1c(C)sc(NC(=O)c2cccs2)c1C#N | 53* | -14% | 77* | -5% | ?
CCn1c(SCc2ccccc2)nc2c1c(=O)[nH]c(=O)n2C | 1 | -2% | -20 | -3% | 3%
O=C(Nc1c(F)cc(F)cc1Br)c1cc(-c2ccc(O)cc2)on1 | 31* | -256% | 23 | -18% | 3%
COc1ccc(-n2nc3ccccc3n2)cc1 | 24* | -86% | 53 | -6% | 0%
O=C(NCc1ccccn1)Nc1ccc(Br)cc1 | 12* | -2% | 29* | -6% | 11%
CCOC(=O)CNC(=O)Cc1ccc(OC)cc1 | 13* | 1% | 20 | 1% | 2%
CCOc1ccccc1-c1nnc2n1N=C(c1c(OC)cccc1OC)CS2 | 6 | . | 20 | . | 8%
CCN(Cc1ccccc1)c1ccc(/C=N/N2CCOCC2)cc1 | 36* | -25% | 28* | 5% | 2%
SMILES | Cycloheximide cs | NS1 inh | Shiga toxin inh | LmPK inhibitor | FBPA Giardia inh
COC(=O)c1ccc(C(NC(=O)OCc2ccccc2)/C(=C/[C@@H](C)C(=O)NCc2ccc(-c3ccccc3)cc2)c2cccnc2)cc1 (some centres undefined) | . | . | . | . | -1%
Cc1cccc(Nc2nc(C)cc(C)n2)c1 | 15* | 9% | 24* | -5% | ?
O=C(CSc1ncccc1-c1nc2ccccc2[nH]1)N1CCCCC1 | 34* | -8% | 79* | 5% | -13%
O=C(NN=C1C2CC3CC(C2)CC1C3)c1cccs1 | 48* | -2% | 73* | -1% | -7%
Cc1ccccc1Cn1nnc(-c2ccc(C(=O)O)cc2)n1 | -4 | . | -2 | -1% | ?
COc1ccc(S(=O)(=O)N2CCCC(C(=O)NCC3CCCO3)C2)cc1C (centres undefined) | 5 | 15% | -11 | 3% | -2%

Screening results deposited in PubChem BioAssay by National Center for Advancing Translational Sciences (NCATS).
